The list is not random: actives were taken first. Their share in the collection is about 21%.
SARS PLpro yeast – qHTS of Yeast-based Assay for SARS-CoV PLP. AID 485353, 2010. 330,000 tested, 0.19% active. Potency, µM (series often up to 32.9 µM), for the others: at the highest dose activity, positive = growth rescue, hits mostly activators. S. cerevisiae expressing SARS-CoV PLpro, growth rescue; further: potency means the concentration at half of the fitted maximal effect; 0% is about no effect; nearly all actives have a fitted effect of over 55% in size
CHX counter – Cycloheximide Counterscreen for Small Molecule Inhibitors of Shiga Toxin. max response, %. 300,000 tested, 12% active. cell reporter, cycloheximide protein synthesis inhibition counterscreen; in the data active means max response mostly above about 13%, no sharp cut-off; inactive means mostly below about 14%; further: read at 38.3 µM for the half of the compounds with a filed dose; 0% is about no effect
Shiga toxin inh – A qHTS for Small Molecule Inhibitors of Shiga Toxin | Vero cells, Shiga toxin protein synthesis inhibition reporter | inhibition, % at 38.7 µM | 290,000 tested, 9.2% active | AID 2315, 2010; in the data active means inhibition mostly above about 28%, no sharp cut-off; inactive means mostly below about 43%; further: 0% is about no effect
Pf growth 96h – Primary qHTS for delayed death inhibitors of the malarial parasite plastid, 96 hour incubation. P. falciparum luciferase reporter growth, 96 h. Potency, µM (titrated, usually from 28.7 µM), for the others: at the highest dose activity change, negative = inhibition, hits mostly inhibitors. AID 504834, 2011. 320,000 tested, 6.9% active; active means well fitted inhibition curve with a large enough effect; inconclusive means small, poorly fitted or top-dose-only effect, or another doubt; inactive means no such curve, though single readings can be large or run the other way; further: potency means the concentration at half of the fitted maximal effect; on the % scale 0 is the no-effect control and ±100 the full control effect
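P. falciparum expressing integrated firefly luciferase, in erythrocytes at 2% hematocrit, 0.05% parasitemia, incubated with compounds 96 h at 37 C, 5% CO2. Growth inhibition read as loss of luminescence; two-generation exposure targets delayed-death apicoplast inhibitors.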
NS1 inh – qHTS Assay for Inhibitors of Influenza NS1 Protein Function; 270,000 tested, 0.4% active; AID 2326, 2010; Potency, µM (highest dose often 46.1 µM), for the others: at the highest dose activity, positive = more growth; further: potency means the concentration at half of the fitted maximal effect; actives are rising curves; nearly all actives have a fitted effect of over 50% in size
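Compounds were scored for reversing the slow growth caused by influenza A NS1 in S. cerevisiae, measured by optical density at 600 nm. Assay medium contained 2% galactose at pH 6.0; NS1-free yeast of the same strain were the positive control.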
Pf growth 48h – Primary qHTS for delayed death inhibitors of the malarial parasite plastid, 48 hour incubation; 310,000 tested, 5.9% active; P. falciparum luciferase growth in erythrocytes, 48 h; Potency, µM (top dose mostly 28.7 µM), without a hit: at the top dose activity change, negative = inhibition, actives largely listed as inhibitors; active means well fitted inhibition curve with a large enough effect; inconclusive means small, poorly fitted or top-dose-only effect, or another doubt; inactive means no such curve, though single readings can be large or run the other way; further: potency means the concentration at half of the fitted maximal effect; on the % scale 0 is the no-effect control and ±100 the full control effect
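Growth was read as firefly luciferase luminescence after a 48 h, 37 C, 5% CO2 exposure of compounds to reporter-bearing P. falciparum cultures (0.1% parasitemia, 2% hematocrit final) in Albumax-supplemented RPMI 1640.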
The depositor's hits bear a star; i = inactive; ? = inconclusive; . = not tested or not shown. Unless noted, the call rests on the fitted dose curve.

SMILES | SARS PLpro yeast | CHX counter | Shiga toxin inh | Pf growth 96h | NS1 inh | Pf growth 48h
CCCn1c(N)c(N(C)C)c(=O)n(CC(=O)Nc2ccc(OC(F)(F)F)cc2)c1=O | 2% | -3 | 2 | 10µM* | 0% | -2%
CCOC(=O)CCCCC(=O)c1[nH]c(=O)[nH]c1Cn1ccnc1 | 2% | 7 | 13 | . | ? | 0.47µM*
C#C[C@]1(OC(C)=O)CC[C@H]2[C@@H]3CCC4=C/C(=N/O)CC[C@@H]4[C@H]3CC[C@@]21CC | . | . | . | 0.95µM* | . | -11%
CCOC(=O)N1CCC(NC(=O)c2ccc(Cl)cc2)CC1 | 1% | -4 | -5 | 12% | 1% | -8%
Cn1c(-c2sccc2OCc2ccccc2)n[nH]c1=S | ? | 15 | 17 | ? | 17% | 10µM*
O=C(Cn1ncc2c3ccccc3n(Cc3ccccc3)c2c1=O)N1CCC2(CC1)OCCO2 | -5% | 29* | 30 | 1% | 6% | ?
Cc1nnc(NC(=O)c2ccc3c(c2)OCO3)s1 | -1% | 39* | 56* | -1% | -2% | 197%
Cc1ccc(N/N=C(\C#N)C(=N)N2CCCCC2)cc1 | -1% | 46* | 82* | -21% | -4% | 216%
O=C(NCCCn1cccn1)C1CCC(=O)N(Cc2cccc(C(F)(F)F)c2)C1 (stereo not drawn) | 3% | -2 | -5 | 11% | -4% | 16%
CCOc1ccccc1OCCCC(=O)N1CCN(S(=O)(=O)c2ccc(C)cc2C)CC1 | -5% | . | . | 10µM* | . | ?
Cc1ccc(-n2c(O)c(/C=C3/C(c4ccccc4)=Nc4ccccc43)c(=O)[nH]c2=O)cc1 | -66% | 29* | 63* | 7.4µM* | -26% | 8.3µM*
CCCc1nc2sc3ccccc3c(=O)c2c(=O)n1Cc1ccc(OC)cc1 | 0% | -1 | 26 | 10µM* | 5% | ?
Cc1c(C(=O)OCC(=O)N2CC(=O)Nc3ccccc32)oc2ccc(Br)cc12 | 4% | 1 | -7 | . | -4% | -2%
COc1ccc2[nH]c3c(NCCN(C(C)C)C(C)C)ncnc3c2c1 | -3% | -5 | -6 | 0.47µM* | -32% | 2.6µM*
CCOc1ccccc1OCCCC(=O)N1CCN(S(=O)(=O)c2ccc(C)cc2)CC1 | 0% | -4 | -5 | ? | -15% | ?
CC1CCN(c2nc3ccccc3nc2C(C#N)C(=O)OC2CCCCC2)CC1 (stereo not drawn) | -2% | 3 | -10 | ? | -49% | 19%
Cc1ccccc1OCC(=O)N/N=C/c1c(C)nn(-c2ccccc2)c1Cl | 3% | -3 | -2 | -21% | -9% | -15%
Cc1cccc2cc(CN(Cc3ccccc3)C(=O)c3cccc(F)c3)c(Cl)nc12 | -11% | -8 | -5 | ? | 7% | -10%
CC(C)(C)c1ccc(NC(=O)c2ccsc2)cc1 | -5% | 28* | 45* | -22% | -54% | ?
Cc1ccc(-c2cc(-c3ccccc3O)nc(N/N=C/c3cccnc3)n2)cc1 | 1% | 12 | 12 | 0.029µM* | 17% | ?
O=C(O)c1ccc(S(=O)(=O)N(CCc2ccccc2)Cc2ccc(Cl)cc2)cc1 | -1% | -1 | . | -15% | 13% | -6%
COc1ccc(Nc2ncccc2C(=O)O)cc1 | 4% | 47* | 112* | . | -6% | 144%
COc1ccc(-c2cc(-c3ccccc3O)[nH]n2)cc1 | -29% | 55* | 71* | 224% | -194% | 59%
OC(CNCC1CCCO1)Cn1c2ccccc2c2ccccc21 (stereo not drawn) | 1% | -2 | -6 | ? | -7% | 4.7µM*
CCOc1ccc(-c2nc(CSCC(=O)NCC3CCCO3)c(C)o2)cc1 (stereo not drawn) | 3% | 19 | 26 | 13µM* | -23% | 43%
c1ccc(-c2nnc3ccc(N4CCCC4)nn23)cc1 | -9% | -2 | 8 | 1µM* | 2% | -2%
CN1/C(=C\C=C2C(=O)NC(=S)NC2=O)C(C)(C)c2ccccc21 | 1% | -1 | -13 | -7% | . | 16%
